# Test results from paper PMC11006913.
# Numbering of substitutions follows the chain as printed.
# How the values were obtained:
# Test in all cases: PBM; 200 nM protein, PBS
# Settings in all cases: dsDNA, one strand shown
# [1] = target: HOXA4 (Homo sapiens, UniProt Q00056 201-287, W262R)
# [2] = target: HOXA2 (Homo sapiens, UniProt O43364 129-215, R185T)
# [3] = target: HOXA4 (Homo sapiens, UniProt Q00056 201-287, R217L)
# [4] = target: HOXA2 (Homo sapiens, UniProt O43364 129-215, R185K)
# [5] = target: HOXA4 (Homo sapiens, UniProt Q00056 201-287)
# Sequence of HOXA4 (Homo sapiens, UniProt Q00056 201-287) (Q00056 201-287): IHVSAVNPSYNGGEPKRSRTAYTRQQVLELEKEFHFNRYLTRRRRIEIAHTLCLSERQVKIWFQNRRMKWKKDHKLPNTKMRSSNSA
# [6] = target: HOXA2 (Homo sapiens, UniProt O43364 129-215, Y150S)
# Sequence of HOXA2 (Homo sapiens, UniProt O43364 129-215, Y150S) (O43364 129-215 Y150S): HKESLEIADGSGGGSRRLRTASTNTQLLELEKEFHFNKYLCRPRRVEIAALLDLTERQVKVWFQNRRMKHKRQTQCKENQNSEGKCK
# [7] = target: HOXA4 (Homo sapiens, UniProt Q00056 201-287, W262F)
# Sequence of HOXA4 (Homo sapiens, UniProt Q00056 201-287, W262F) (Q00056 201-287 W262F): as the sequence (Q00056 201-287) above, with W62F counted along it
# [8] = target: HOXA2 (Homo sapiens, UniProt O43364 129-215)
# Sequence of HOXA2 (Homo sapiens, UniProt O43364 129-215) (O43364 129-215): as the sequence (O43364 129-215 Y150S) above, with S22Y counted along it
# [9] = target: VAX1 (Homo sapiens, UniProt Q5SQQ9 86-172)
# Sequence of VAX1 (Homo sapiens, UniProt Q5SQQ9 86-172) (Q5SQQ9 86-172): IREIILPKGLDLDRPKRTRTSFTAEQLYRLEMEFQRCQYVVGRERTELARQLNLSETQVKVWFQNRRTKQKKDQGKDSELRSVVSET
# [10] = target: VAX1 (Homo sapiens, UniProt Q5SQQ9 86-172, T142I)
# Sequence of VAX1 (Homo sapiens, UniProt Q5SQQ9 86-172, T142I) (Q5SQQ9 86-172 T142I): as the sequence (Q5SQQ9 86-172) above, with T57I counted along it
# [11] = target: VAX1 (Homo sapiens, UniProt Q5SQQ9 86-172, K157R)
# Sequence of VAX1 (Homo sapiens, UniProt Q5SQQ9 86-172, K157R) (Q5SQQ9 86-172 K157R): as the sequence (Q5SQQ9 86-172) above, with K72R counted along it
# [12] = target: HOXB6 (Homo sapiens, UniProt P17509 132-218, K202E)
# Sequence of HOXB6 (Homo sapiens, UniProt P17509 132-218, K202E) (P17509 132-218 K202E): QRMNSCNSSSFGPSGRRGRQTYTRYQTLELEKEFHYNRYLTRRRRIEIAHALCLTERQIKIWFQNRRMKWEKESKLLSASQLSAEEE
# [13] = target: HOXB6 (Homo sapiens, UniProt P17509 132-218)
# Sequence of HOXB6 (Homo sapiens, UniProt P17509 132-218) (P17509 132-218): as the sequence (P17509 132-218 K202E) above, with E71K counted along it
# [14] = target: PITX2 (Homo sapiens, UniProt Q99697 72-157)
# [15] = target: T1, NKX2-6 (Homo sapiens, UniProt A6NCS4 118-204)
# T1 sequence: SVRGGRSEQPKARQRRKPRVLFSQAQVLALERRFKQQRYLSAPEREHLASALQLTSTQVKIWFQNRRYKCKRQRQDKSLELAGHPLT
# [16] = target: T2, NKX2-6 (Homo sapiens, UniProt A6NCS4 118-204, F151L)
# T2 sequence: T1 sequence with F34L
# [17] = target: ALX3 (Homo sapiens, UniProt O95076 139-225, N203Q)
# Sequence of ALX3 (Homo sapiens, UniProt O95076 139-225, N203Q) (O95076 139-225 N203Q): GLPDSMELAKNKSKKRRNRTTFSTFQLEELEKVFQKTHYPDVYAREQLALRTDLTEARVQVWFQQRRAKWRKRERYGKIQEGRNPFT
# [18] = target: ALX3 (Homo sapiens, UniProt O95076 139-225)
# Sequence of ALX3 (Homo sapiens, UniProt O95076 139-225) (O95076 139-225): as the sequence (O95076 139-225 N203Q) above, with Q65N counted along it
# [19] = target: ALX3 (Homo sapiens, UniProt O95076 139-225, L168Q)
# Sequence of ALX3 (Homo sapiens, UniProt O95076 139-225, L168Q) (O95076 139-225 L168Q): as the sequence (O95076 139-225 N203Q) above, with L30Q, Q65N counted along it
# [20] = target: ALX3 (Homo sapiens, UniProt O95076 139-225, L168V)
# Sequence of ALX3 (Homo sapiens, UniProt O95076 139-225, L168V) (O95076 139-225 L168V): as the sequence (O95076 139-225 N203Q) above, with L30V, Q65N counted along it
# [21] = target: ALX3 (Homo sapiens, UniProt O95076 139-225, N203S)
# Sequence of ALX3 (Homo sapiens, UniProt O95076 139-225, N203S) (O95076 139-225 N203S): as the sequence (O95076 139-225 N203Q) above, with Q65S counted along it
# [22] = target: MSX2 (Homo sapiens, UniProt P35548 130-214, R199I)
# Sequence of MSX2 (Homo sapiens, UniProt P35548 130-214, R199I) (P35548 130-214 R199I): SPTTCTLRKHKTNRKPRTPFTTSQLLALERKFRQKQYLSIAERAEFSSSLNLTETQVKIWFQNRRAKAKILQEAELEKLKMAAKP
# [23] = target: MSX2 (Homo sapiens, UniProt P35548 130-214)
# Sequence of MSX2 (Homo sapiens, UniProt P35548 130-214) (P35548 130-214): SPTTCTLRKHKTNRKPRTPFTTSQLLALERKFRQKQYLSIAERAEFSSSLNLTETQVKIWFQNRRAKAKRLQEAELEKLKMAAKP
# [24] = target: MSX2 (Homo sapiens, UniProt P35548 130-214, F161Y)
# Sequence of MSX2 (Homo sapiens, UniProt P35548 130-214, F161Y) (P35548 130-214 F161Y): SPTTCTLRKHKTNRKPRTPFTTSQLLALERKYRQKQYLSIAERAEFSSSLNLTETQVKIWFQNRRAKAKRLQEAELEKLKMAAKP
# [25] = target: PROP1 (Homo sapiens, UniProt O75360 56-141)
# Sequence of PROP1 (Homo sapiens, UniProt O75360 56-141) (O75360 56-141): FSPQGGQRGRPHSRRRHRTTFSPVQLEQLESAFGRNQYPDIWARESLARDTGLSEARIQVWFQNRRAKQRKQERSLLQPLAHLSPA
# [26] = target: PROP1 (Homo sapiens, UniProt O75360 56-141, R99H)
# Sequence of PROP1 (Homo sapiens, UniProt O75360 56-141, R99H) (O75360 56-141 R99H): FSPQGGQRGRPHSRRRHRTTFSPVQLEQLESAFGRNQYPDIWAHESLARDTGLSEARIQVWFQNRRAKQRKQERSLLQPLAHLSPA
# [27] = target: PROP1 (Homo sapiens, UniProt O75360 56-141, F88S)
# Sequence of PROP1 (Homo sapiens, UniProt O75360 56-141, F88S) (O75360 56-141 F88S): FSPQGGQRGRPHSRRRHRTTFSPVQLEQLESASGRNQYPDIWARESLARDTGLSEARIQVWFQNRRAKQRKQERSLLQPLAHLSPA
# Sequence of HOXA2 (Homo sapiens, UniProt O43364 129-215, R185T) (O43364 129-215 R185T): as the sequence (O43364 129-215 Y150S) above, with S22Y, R57T counted along it
# Sequence of HOXA4 (Homo sapiens, UniProt Q00056 201-287, R217L) (Q00056 201-287 R217L): as the sequence (Q00056 201-287) above, with R17L counted along it
# Sequence of HOXA2 (Homo sapiens, UniProt O43364 129-215, R185K) (O43364 129-215 R185K): as the sequence (O43364 129-215 Y150S) above, with S22Y, R57K counted along it
# Sequence of HOXA4 (Homo sapiens, UniProt Q00056 201-287, W262R) (Q00056 201-287 W262R): as the sequence (Q00056 201-287) above, with W62R counted along it
sequence,measurement,setting,value
AGGGCTCC,binding signal,[1],"9.75 upbm affinity estimate (log intensity, higher = more binding, comparable within an allelic series)"
same,binding signal,[2],"7.29 upbm affinity estimate (log intensity, higher = more binding, comparable within an allelic series)"
same,binding signal,[3],"9.79 upbm affinity estimate (log intensity, higher = more binding, comparable within an allelic series)"
same,binding signal,[4],"10.4 upbm affinity estimate (log intensity, higher = more binding, comparable within an allelic series)"
same,binding signal,[5],"9.81 upbm affinity estimate (log intensity, higher = more binding, comparable within an allelic series)"
same,binding signal,[6],"10.3 upbm affinity estimate (log intensity, higher = more binding, comparable within an allelic series)"
same,binding signal,[7],"9.81 upbm affinity estimate (log intensity, higher = more binding, comparable within an allelic series)"
same,binding signal,[8],"7.22 upbm affinity estimate (log intensity, higher = more binding, comparable within an allelic series)"
TAATGAGA,binding signal,[1],"10.5 upbm affinity estimate (log intensity, higher = more binding, comparable within an allelic series)"
same,binding signal,[2],"12.9 upbm affinity estimate (log intensity, higher = more binding, comparable within an allelic series)"
same,binding signal,[3],"11.8 upbm affinity estimate (log intensity, higher = more binding, comparable within an allelic series)"
same,binding signal,[4],"13.3 upbm affinity estimate (log intensity, higher = more binding, comparable within an allelic series)"
same,binding signal,[5],"13.6 upbm affinity estimate (log intensity, higher = more binding, comparable within an allelic series)"
same,binding signal,[9],"13.2 upbm affinity estimate (log intensity, higher = more binding, comparable within an allelic series)"
same,binding signal,[10],"12.7 upbm affinity estimate (log intensity, higher = more binding, comparable within an allelic series)"
same,binding signal,[6],"10.8 upbm affinity estimate (log intensity, higher = more binding, comparable within an allelic series)"
same,binding signal,[7],"11.5 upbm affinity estimate (log intensity, higher = more binding, comparable within an allelic series)"
same,binding signal,[8],"12.5 upbm affinity estimate (log intensity, higher = more binding, comparable within an allelic series)"
same,binding signal,[11],"12.8 upbm affinity estimate (log intensity, higher = more binding, comparable within an allelic series)"
CATTAACG,binding signal,[1],"10.6 upbm affinity estimate (log intensity, higher = more binding, comparable within an allelic series)"
same,binding signal,[12],"9.9 upbm affinity estimate (log intensity, higher = more binding, comparable within an allelic series)"
same,binding signal,[3],"11.8 upbm affinity estimate (log intensity, higher = more binding, comparable within an allelic series)"
same,binding signal,[5],"13.6 upbm affinity estimate (log intensity, higher = more binding, comparable within an allelic series)"
same,binding signal,[7],"11.4 upbm affinity estimate (log intensity, higher = more binding, comparable within an allelic series)"
same,binding signal,[13],"11.6 upbm affinity estimate (log intensity, higher = more binding, comparable within an allelic series)"
GCGGTCAC,binding signal,[1],"9.83 upbm affinity estimate (log intensity, higher = more binding, comparable within an allelic series)"
same,binding signal,[3],"9.77 upbm affinity estimate (log intensity, higher = more binding, comparable within an allelic series)"
same,binding signal,[14],"7.97 upbm affinity estimate (log intensity, higher = more binding, comparable within an allelic series)"
same,binding signal,[5],"9.75 upbm affinity estimate (log intensity, higher = more binding, comparable within an allelic series)"
same,binding signal,[7],"9.9 upbm affinity estimate (log intensity, higher = more binding, comparable within an allelic series)"
CCCGTGTC,binding signal,[1],"9.85 upbm affinity estimate (log intensity, higher = more binding, comparable within an allelic series)"
same,binding signal,[3],"9.73 upbm affinity estimate (log intensity, higher = more binding, comparable within an allelic series)"
same,binding signal,[15],"9.5 upbm affinity estimate (log intensity, higher = more binding, comparable within an allelic series)"
same,binding signal,[5],"9.62 upbm affinity estimate (log intensity, higher = more binding, comparable within an allelic series)"
same,binding signal,[16],"9.22 upbm affinity estimate (log intensity, higher = more binding, comparable within an allelic series)"
same,binding signal,[7],"9.79 upbm affinity estimate (log intensity, higher = more binding, comparable within an allelic series)"
CCCCCGGC,binding signal,[1],"9.54 upbm affinity estimate (log intensity, higher = more binding, comparable within an allelic series)"
same,binding signal,[3],"9.54 upbm affinity estimate (log intensity, higher = more binding, comparable within an allelic series)"
same,binding signal,[17],"7.57 upbm affinity estimate (log intensity, higher = more binding, comparable within an allelic series)"
same,binding signal,[5],"9.88 upbm affinity estimate (log intensity, higher = more binding, comparable within an allelic series)"
same,binding signal,[18],"7.92 upbm affinity estimate (log intensity, higher = more binding, comparable within an allelic series)"
same,binding signal,[19],"7.56 upbm affinity estimate (log intensity, higher = more binding, comparable within an allelic series)"
same,binding signal,[20],"7.46 upbm affinity estimate (log intensity, higher = more binding, comparable within an allelic series)"
same,binding signal,[7],"9.51 upbm affinity estimate (log intensity, higher = more binding, comparable within an allelic series)"
same,binding signal,[21],"7.52 upbm affinity estimate (log intensity, higher = more binding, comparable within an allelic series)"
AACATTAG,binding signal,[1],"10.2 upbm affinity estimate (log intensity, higher = more binding, comparable within an allelic series)"
same,binding signal,[3],"10.8 upbm affinity estimate (log intensity, higher = more binding, comparable within an allelic series)"
same,binding signal,[5],"12.4 upbm affinity estimate (log intensity, higher = more binding, comparable within an allelic series)"
same,binding signal,[7],"10.7 upbm affinity estimate (log intensity, higher = more binding, comparable within an allelic series)"
GCTGCTCC,binding signal,[1],"9.76 upbm affinity estimate (log intensity, higher = more binding, comparable within an allelic series)"
same,binding signal,[3],"9.74 upbm affinity estimate (log intensity, higher = more binding, comparable within an allelic series)"
same,binding signal,[22],"9.39 upbm affinity estimate (log intensity, higher = more binding, comparable within an allelic series)"
same,binding signal,[5],"9.73 upbm affinity estimate (log intensity, higher = more binding, comparable within an allelic series)"
same,binding signal,[23],"9.4 upbm affinity estimate (log intensity, higher = more binding, comparable within an allelic series)"
same,binding signal,[24],"9.41 upbm affinity estimate (log intensity, higher = more binding, comparable within an allelic series)"
same,binding signal,[7],"9.78 upbm affinity estimate (log intensity, higher = more binding, comparable within an allelic series)"
AGGGGGCA,binding signal,[1],"9.67 upbm affinity estimate (log intensity, higher = more binding, comparable within an allelic series)"
same,binding signal,[3],"9.81 upbm affinity estimate (log intensity, higher = more binding, comparable within an allelic series)"
same,binding signal,[5],"9.88 upbm affinity estimate (log intensity, higher = more binding, comparable within an allelic series)"
same,binding signal,[7],"9.82 upbm affinity estimate (log intensity, higher = more binding, comparable within an allelic series)"
CATCCCCC,binding signal,[1],"9.63 upbm affinity estimate (log intensity, higher = more binding, comparable within an allelic series)"
same,binding signal,[3],"9.8 upbm affinity estimate (log intensity, higher = more binding, comparable within an allelic series)"
same,binding signal,[5],"9.66 upbm affinity estimate (log intensity, higher = more binding, comparable within an allelic series)"
same,binding signal,[25],"6.77 upbm affinity estimate (log intensity, higher = more binding, comparable within an allelic series)"
same,binding signal,[26],"6.66 upbm affinity estimate (log intensity, higher = more binding, comparable within an allelic series)"
same,binding signal,[27],"6.11 upbm affinity estimate (log intensity, higher = more binding, comparable within an allelic series)"
same,binding signal,[7],"9.58 upbm affinity estimate (log intensity, higher = more binding, comparable within an allelic series)"
CACTGGCC,binding signal,[1],"9.86 upbm affinity estimate (log intensity, higher = more binding, comparable within an allelic series)"
same,binding signal,[2],"7.06 upbm affinity estimate (log intensity, higher = more binding, comparable within an allelic series)"
same,binding signal,[3],"9.9 upbm affinity estimate (log intensity, higher = more binding, comparable within an allelic series)"
same,binding signal,[4],"10.5 upbm affinity estimate (log intensity, higher = more binding, comparable within an allelic series)"
same,binding signal,[5],"9.86 upbm affinity estimate (log intensity, higher = more binding, comparable within an allelic series)"
same,binding signal,[6],"10.5 upbm affinity estimate (log intensity, higher = more binding, comparable within an allelic series)"
same,binding signal,[7],"9.96 upbm affinity estimate (log intensity, higher = more binding, comparable within an allelic series)"
same,binding signal,[8],"7.16 upbm affinity estimate (log intensity, higher = more binding, comparable within an allelic series)"
GGCCCGGA,binding signal,[1],"9.72 upbm affinity estimate (log intensity, higher = more binding, comparable within an allelic series)"
same,binding signal,[3],"9.68 upbm affinity estimate (log intensity, higher = more binding, comparable within an allelic series)"
same,binding signal,[22],"9.48 upbm affinity estimate (log intensity, higher = more binding, comparable within an allelic series)"
same,binding signal,[17],"7.72 upbm affinity estimate (log intensity, higher = more binding, comparable within an allelic series)"
same,binding signal,[5],"9.79 upbm affinity estimate (log intensity, higher = more binding, comparable within an allelic series)"
same,binding signal,[23],"9.31 upbm affinity estimate (log intensity, higher = more binding, comparable within an allelic series)"
same,binding signal,[18],"7.7 upbm affinity estimate (log intensity, higher = more binding, comparable within an allelic series)"
same,binding signal,[19],"7.72 upbm affinity estimate (log intensity, higher = more binding, comparable within an allelic series)"
same,binding signal,[20],"7.71 upbm affinity estimate (log intensity, higher = more binding, comparable within an allelic series)"
same,binding signal,[24],"9.46 upbm affinity estimate (log intensity, higher = more binding, comparable within an allelic series)"
same,binding signal,[7],"9.78 upbm affinity estimate (log intensity, higher = more binding, comparable within an allelic series)"
same,binding signal,[21],"7.75 upbm affinity estimate (log intensity, higher = more binding, comparable within an allelic series)"
CCAGCCGG,binding signal,[1],"9.8 upbm affinity estimate (log intensity, higher = more binding, comparable within an allelic series)"
same,binding signal,[3],"9.68 upbm affinity estimate (log intensity, higher = more binding, comparable within an allelic series)"
same,binding signal,[5],"9.56 upbm affinity estimate (log intensity, higher = more binding, comparable within an allelic series)"
same,binding signal,[7],"9.77 upbm affinity estimate (log intensity, higher = more binding, comparable within an allelic series)"
ATAAATCG,binding signal,[1],"10.2 upbm affinity estimate (log intensity, higher = more binding, comparable within an allelic series)"
same,binding signal,[5],"11.5 upbm affinity estimate (log intensity, higher = more binding, comparable within an allelic series)"
ATATTGAG,binding signal,[1],"10.3 upbm affinity estimate (log intensity, higher = more binding, comparable within an allelic series)"
same,binding signal,[5],"10.9 upbm affinity estimate (log intensity, higher = more binding, comparable within an allelic series)"
GAAGGGGA,binding signal,[1],"9.88 upbm affinity estimate (log intensity, higher = more binding, comparable within an allelic series)"
same,binding signal,[3],"9.89 upbm affinity estimate (log intensity, higher = more binding, comparable within an allelic series)"
same,binding signal,[5],"9.82 upbm affinity estimate (log intensity, higher = more binding, comparable within an allelic series)"
same,binding signal,[7],"10 upbm affinity estimate (log intensity, higher = more binding, comparable within an allelic series)"
CCTCCGTC,binding signal,[1],"9.85 upbm affinity estimate (log intensity, higher = more binding, comparable within an allelic series)"
same,binding signal,[3],"9.8 upbm affinity estimate (log intensity, higher = more binding, comparable within an allelic series)"
same,binding signal,[5],"9.63 upbm affinity estimate (log intensity, higher = more binding, comparable within an allelic series)"
same,binding signal,[7],"9.84 upbm affinity estimate (log intensity, higher = more binding, comparable within an allelic series)"
CTCATCTA,binding signal,[1],"10.3 upbm affinity estimate (log intensity, higher = more binding, comparable within an allelic series)"
same,binding signal,[5],"11.5 upbm affinity estimate (log intensity, higher = more binding, comparable within an allelic series)"
AGTCCCCG,binding signal,[1],"9.96 upbm affinity estimate (log intensity, higher = more binding, comparable within an allelic series)"
same,binding signal,[3],"9.67 upbm affinity estimate (log intensity, higher = more binding, comparable within an allelic series)"
same,binding signal,[5],"9.89 upbm affinity estimate (log intensity, higher = more binding, comparable within an allelic series)"
same,binding signal,[7],"9.99 upbm affinity estimate (log intensity, higher = more binding, comparable within an allelic series)"
